Shown is part of a subset that was picked to be rich in hits.
Pf Dd2 growth: Plasmodium falciparum Dd2 growth inhibition; P. falciparum Dd2 growth, SYBR Green, 72 h; Potency, µM (top dose mostly 28.9 µM), for inactives: at the highest dose activity, negative = inhibition, usual class: inhibitors; actives 4.3% (n = 120,000); active = well fitted inhibition curve with a large enough effect;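 also: plate controls were DMSO vehicle for no effect and reference drug for full effect; nearly all actives have a fitted effect of over 65% in size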
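Readout: SYBR Green fluorescence, 485 nm excitation, 535 nm emission, after ~16 h lysis at 37C. Before that, Dd2-infected red cells (2.5% hematocrit) grew 72 h with compound, 29 uM top final concentration.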
Active calls of the source: *; i = inactive; [ ] = remark or other dose. Potency is read from the fitted curve at half-maximal effect.

SMILES	Pf Dd2 growth
CCCNc1ncnc2onc(C)c12	-4%
COc1ccc(C)cc1Nc1c2c(nc3ccccc13)CCC2	13µM*
CS(=O)(=O)N1CCC(OC2CCN(C(=O)Nc3cccc(F)c3)CC2)CC1	i
CN1CCN(C(=O)[C@@H]2CCC[C@@H](NC(=O)c3ccc(Cl)cc3)CN(C)C(=O)C2)CC1	19%[44.1 µM]
Cc1cc(Cl)ccc1-c1ccccc1CN	8.9µM*
COc1ccc(/C=C/C(=O)Nc2ccc3nc4c(c(Nc5ccccc5OC)c3c2)CCCC4)cc1	1.3µM*
Cn1cc2c3c(cccc31)CN(C(=O)C1CCC1)CC2	-6%
COc1ccc(C(=O)N[C@@H]2CCC[C@@H]2C(=O)NC2CCCCCC2)cn1	-21%
COc1ccc(C(=O)N2CCC3(CC(C)=NO3)C2)cc1 (stereo not given)	5%[44.1 µM]
O=C(NCc1ccc(F)cc1)N1CC(c2nnc(-c3ccncc3)o2)C2(CCOCC2)C1 (stereo not given)	-24%
CN(Cc1ccsc1)C1CCOc2ccccc21 (stereo not given)	-17%[44.1 µM]
CN(C)C[C@@H]1CN(c2ccccn2)C[C@H]1NC(=O)c1ccc2c(c1)OCO2	-23%
O=C(NCc1ccco1)N1CCOc2ccc(CN3CCc4ccccc4C3)cc2C1	-18%
COCCN1CCCCCC(O)c2cc(C(=O)NCCCN3CCCC3=O)ccc21 (stereo not given)	i
CC(=O)N1Cc2ccccc2CC2(CCCN2Cc2ccccc2)C1 (stereo not given)	-8%
CC(=O)N1CCC(NC2(Cc3cc(CN4CCOCC4)on3)COC2)CC1	19%[44.1 µM]
CCCC(=O)N1Cc2ccccc2CC2(CCCCN2Cc2ccncc2)C1 (stereo not given)	8.9µM*
COc1ncccc1-c1cc2c(ccn2CC2CCN(C)CC2)c(N2CCOCC2)n1	8.9µM*
CC(=O)c1ccc(NC(=O)c2nc(-c3ccccc3)n(-c3ccc(Cl)cc3)n2)cc1	-19%
CC1(c2noc(C3CC3)n2)CCN(C(=O)CCc2nc3ccc(Cl)cc3[nH]2)CC1	i
Cc1ccc([C@@H]2CN(C(=O)c3snnc3C)[C@@H]3C4CCN(CC4)[C@@H]32)cc1	14µM*
Clc1cccc(-c2cnc([C@@H]3COCCN3C3CCCCC3)[nH]2)c1	11µM*
CN1CCC(O)(C(=O)N2C[C@@H](C(=O)O)[C@H](c3ccc(F)cc3)C2)CC1	-4%
COCCN1CCCC2(CCN(C(=O)COc3cccc(C)c3C)C2)C1=O (stereo not given)	7%
O=C1OC2(CN1CC1CCOCC1)CN(c1ccccc1-c1ccccc1)C2	-25%[44.1 µM]
SMILES	Pf Dd2 growth
CCN(CC)CCCNC(=O)CSc1nc2nc(C)c(Cc3c(F)cccc3Cl)c(C)n2n1	-29%
Cc1ccc2nc(-c3cccs3)c(Nc3ccc4c(c3)OCCO4)n2c1	16%
O=C1NCCOCCN[C@@H]2CCCC[C@H]12	-1%
CC1=C[C@@H](CNC(=O)C(C)(C)C)[C@H](C(C)C)C[C@H]1Cc1nnc(-c2ccccc2F)o1	0%[44.1 µM]
COc1ccc2c(c1)c(CN1CCC3(CC1)CC(O)CCO3)cn2C (stereo not given)	-2%
Cn1cc(-c2cc3c(ccn3Cc3ccncc3)c(N3CCOCC3)n2)cn1	39%[44.1 µM]
COC[C@@H]1CN(S(=O)(=O)c2cccc(C)c2)C[C@H]1c1nc(C)no1	-2%
COc1cccc([S+](=O)([O-])N2CCCC3(CC(Cc4ccccc4)=NO3)C2)c1 (stereo not given)	i
COc1ccc(-c2nnc(C[C@@H]3C[C@@H](C(C)C)[C@H](CO)C=C3C)o2)cc1	10µM*
COc1ccc(NC(=O)c2cccn2-c2nnc(N3CCCCC3)s2)cc1Cl	6%
c1cc2c(cc1N1CCC(N[C@H]3C[C@@H]4OCC[C@H]34)CC1)CCC2	-13%

Assay outcomes as filed in PubChem BioAssay.
